Source: PubChem BioAssay (EPA / NIEHS)
Calls of active or inactive are those of the source. How the source made its calls: active means hit-call score of the fitted dose curve at least 0.9, where 1 is the maximum; inactive means score below 0.9.

These molecules were tested on CYP2C9 (gene 1559) (assay: LTEA_HepaRG_CYP2C9: Life Technologies and Expression Analysis (LTEA) Assay for CYP2C9 using HepaRG (AID 2283484)). Conditions: mRNA level, 48 h; actives raise or lower the signal.
Method: LTEA_HepaRG is a cell based, multiplexed-readout assay that uses HepaRG, a human liver cell line, with measurements taken at 48 hours after chemical dosing on a 96-well plate.LTEA_HepaRG_CYP2C9 is one of 102 assay component(s) measured in the LTEA HepaRG cell culture assay. It is a marker of NR mediated metabolism.Data from the assay component LTEA_HepaRG_CYP2C9 was analyzed into 1 endpoint. This assay endpoint, LTEA_HepaRG_CYP2C9, was analyzed with bidirectional fitting relative to DMSO as the negative control and baseline of activity. Using a type of inducible reporter, measures of mRNA induction for gain or loss-of-signal activity can be used to understand regulation of transcription factor activity. To generalize the intended target to other relatable targets, this assay endpoint is annotated to the cyp intended target family, where the subfamily is xenobiotic metabolism.
A total of 1060 chemcials from the ToxCast library were tested in eight-point concentration-response experiments. Cell culture and cytotoxicity assays were conducted at Thermo Fisher Scientific's Custom Services facility (Madison, WI). A single lot of human HepaRG cells (Thermo Fisher Scientific, Frederick, MD) was used for the cell culture experiments. 96-well format collagen type I coated plates of human HepaRG cells were prepared using established methods. Briefly, cryopreserved HepaRG cells were thawed, plated at a density of approximately 100,000 cells/well in HepaRG Thaw, Plate, and General Purpose media (HPRG770, Thermo Fisher Scientific), and incubated for 48 hours. 0.5% DMSO was selected as vehicle control to balance the requisite need of DMSO in HepaRG cultures to maintain differentiation (for example, baseline metabolism, proportions of hepatocytes vs. cholangiocytes), while enabling further hepatic receptor pathway activation (for example, PXR and CAR) in response to chemical exposure. 48 hours after plating, the culture medium was replaced with HepaRG Serum-Free Incudtion Media. Cells were exposed to each test chemical in duplicate and maintained in CO2 incubators for another 48 hours. Chemical plates were thawed to room temperature and 200x concentrations of treatment groups were prepared. 8-point conentration-reponse curves were made with the highest exposure at 100 uM, followed by half-log dilutions, all in 0.5% DMSO. Each test plate contained variouse controls, induction positive controls (1mM phenobarbital), cytotoxicity positive controls ([…] aflatoxin B1), vehicle controls (0.5% DMSO), and total lysis controls (0.5% DMSO). Cell morphology images were taken using an Essen IncuCyte FLR automated microscope, with six 96-well plates imaged in about 24 minutes. Images were captured and exported and JPEG files. Spent culture media was transfered to black-well plates for the LDH assay, and remaining media was sorted at -80 C for later use. Cells were treated with RLT buffer and frozen until shipped for gene expression analysis. Total RNA was isolated from the cell suspension in 75 uL of Buffer RLT (Qiagen, Germantown, MD 20874) by Quintiles/Expression Analysis (Durham, NC) using a custom isolation procedure. Total RNA from each plate well was transferred to a preamplification plate. Fluidigm's 96.96 Dynamic ArrayTM (Fluidigm, Amsterdam, the Netherlands) technology was used for gene expression analyses by quantitative reverse transcription polymerase chain reaction (qRT-PCR, performed by Quintiles/Expression Analysis, Durham, NC)89. Standard TaqManTM Assays (Applied Biosystems/ThermoFisher Scientific, Foster City, CA) were used to assess the expression of 93 genes selected based on their selectivity and sensitivity to important hepatic receptors known to be modulated by environmental chemicals; importance in human hepatocyte functionality; and hepatotoxicity. […]

Q: Which outcome does the source give for CCCCCCCCCCCCc1cccc(S(=O)(=O)O)c1 here?
A: inactive

Q: Which outcome does the source give for CC(C)(C)c1ccccc1O here?
A: inactive

Q: For OCCN(CCO)CCO, which outcome is on record?
A: inactive

Q: With O=C(N[C@H]1CN2CCC1CC2)c1ccc2c(c1)OCCO2 as the molecule, how does the outcome read?
A: inactive

Q: How did the outcome turn out when CN(C)C(=S)S was run?
A: inactive

Q: How did the outcome turn out when COc1ccccc1N was run?
A: inactive

Q: N#Cc1cccnc1 was tested. Which outcome did it give?
A: inactive

Q: With Cc1cc(C)cc(C)c1 as the molecule, how does the outcome read?
A: inactive

Q: How did the outcome turn out when Clc1cccc(Cl)c1 was run?
A: inactive

Q: How did the outcome turn out when O=C(O)C1(c2ccc3c(c2)OC[C@H](Cc2ccc(-c4ccccc4)cc2)[C@H]3O)CCCC1 was run?
A: inactive

Q: How did the outcome turn out when Oc1cc(Cl)c(Cl)cc1Cl was run?
A: inactive

Q: Which outcome does the source give for Clc1cccc(Cl)c1Cl here?
A: inactive

Q: CC(C)O.CC(C)O.OCCN(CCO)CCO.OCCN(CCO)CCO.[Ti] was tested. Which outcome did it give?
A: inactive
